Laboratory results as given in ChEMBL document CHEMBL3988442, “University of Dundee, Small-Polar-MMV Screening Library” (2021).
Screen size: about 48,000 compounds; about 13,000 (27%) showed an effect of 50% or more. The list shows a part of the results.

What follows are molecules tested on Wolbachia pipientis (assay: Anti-Wolbachia Cell-Based Screen). Conditions: 5 µM.
Format: functional
Design: scale not given: in the data most compounds retested in dose-response had high values
With `CCC(CO)N(Cc1ccccn1)C(=O)c1ccc2c(c1)CCO2` (centres undefined) the “Percent Effect” value was 6.403%.
`O=C(c1ccno1)N1CCOC[C@H](Oc2ccc(C(F)(F)F)cc2)C1` was tested, and the “Percent Effect” value was -17.29%.
With `CS(=O)(=O)NC[C@]12COC[C@H]1CN(CC1CCC1)C2.O=C(O)C(F)(F)F` the “Percent Effect” value was 92.98%.
`CCOC(=O)C1CCN(C(=O)CN2CCCC2c2cc(C)no2)CC1` (centres undefined) was tested, and the “Percent Effect” value was -7.861%.
With `O=C1CCC(=O)N1c1nn(Cc2ccccc2Cl)cc1Cl` the “Percent Effect” value was 119%.
For `O=C(c1ccc(F)cc1F)N1C[C@@H](O)[C@H](N2CCOCC2)C1`, the “Percent Effect” value was 7.48%.
In the case of `CS(=O)(=O)NC[C@]12COC[C@H]1CN(C(=O)C1CCSCC1)C2`, the “Percent Effect” value is reported as 57.64%.
`CCC(CC)N(C)S(=O)(=O)c1ccc(CCNC(C)=O)s1` was tested, and the “Percent Effect” value was -16.74%.
`COc1ccc(C(C)NC(=O)NCCNc2ccccn2)c(OC)c1` (centres undefined) was tested, and the “Percent Effect” value was 23.68%.
With `COc1cccc(C(=O)N2CCCC(C(=O)CCc3ccccc3)C2)c1` (centres undefined) the “Percent Effect” value was -1.62%.
For `CC(=O)N1N=C(c2ccccc2)OC1C(=O)NCCOc1ccccc1` (centres undefined), the “Percent Effect” value was 130.7%.
In the case of `O=C(c1ncncc1Cl)N1CCN(c2ccc(Cl)cc2)CC1`, the “Percent Effect” value is reported as -23.14%.
With `CCC(=O)N1CCC(NC2CCSCC2)C1` (centres undefined) the “Percent Effect” value was -15.97%.
For `CS(=O)(=O)Cc1ccc(C(=O)NCC2Cc3ccccc3O2)cc1` (centres undefined), the “Percent Effect” value was -4.65%.
With `CCOC(C)c1noc(CN2CCN(c3ccncc3)CC2)n1` (centres undefined) the “Percent Effect” value was -6.635%.
With `Cc1nccn1CCC1CCN(C(=O)C2CC3(CCNCC3)CN2)CC1` (centres undefined) the “Percent Effect” value was 104.8%.
`Cc1ccc(CCN2CCC(N(C)Cc3noc(C4CC4)n3)C2)cc1` (centres undefined) was tested, and the “Percent Effect” value was 33.43%.
For `CN(C)CC(=O)N1CCC2(CCc3ccc(-c4ccncc4)cc32)CC1.O=C(O)C(F)(F)F.O=C(O)C(F)(F)F`, the “Percent Effect” value was -5.921%.
In the case of `O=C(O)C(F)(F)F.O=S(=O)(c1cccs1)N1Cc2nc(CN3CCCC3)oc2C1`, the “Percent Effect” value is reported as 87.16%.
`CCc1ccc(CC(=O)N2CCN(c3nccn3C)CC2)cc1` was tested, and the “Percent Effect” value was 102.2%.
For `CC(=O)N1CCC(n2ccc(-c3cnc(NCC(C)C)nc3)n2)CC1`, the “Percent Effect” value was 75.49%.
`CCCOc1ccc(Cl)cc1CNc1ncnc2oc(C)nc12` was tested, and the “Percent Effect” value was -1.031%.
`Cc1nc(CC(=O)N2CCC[C@H]2c2nc(C(C)C)no2)cs1` was tested, and the “Percent Effect” value was -12.82%.
For `CCc1cnc(NCc2ccccc2Cn2cccn2)nc1`, the “Percent Effect” value was 6.664%.
For `O=S(=O)(C1CC1)N1CCO[C@H]2[C@H](OCC3CC3)CC[C@@H]21`, the “Percent Effect” value was 103.2%.
`O=C(CCn1ccc(=O)[nH]c1=O)N1CCC(Oc2ccccn2)CC1` was tested, and the “Percent Effect” value was 4.456%.
In the case of `CC(Cn1cccn1)NC(=O)C1=Cc2ccccc2OC1` (centres undefined), the “Percent Effect” value is reported as 2.492%.
With `CC(Cn1cccn1)NC(=O)NCCc1cnn(C)c1` (centres undefined) the “Percent Effect” value was -2.639%.
In the case of `CCS(=O)(=O)N1CCc2ccc(NC(=O)NC3CCCCC3)cc21`, the “Percent Effect” value is reported as 108.5%.
With `CN(C)CC1(O)CCCN(C(=O)Cc2ccc(Cl)c(Cl)c2)C1` (centres undefined) the “Percent Effect” value was 6.381%.
`CO[C@@H]1CO[C@@]2(CCCN(C(=O)C3CC=CC3)C2)C1` was tested, and the “Percent Effect” value was 95.67%.
For `CC(C)N1c2sc(-c3ccccc3)nc2CC1C(=O)NCCCO` (centres undefined), the “Percent Effect” value was 3.342%.
For `COC(=O)[C@H](C)NC(=O)Cc1c(C)nc2cc(=O)[nH]n2c1C`, the “Percent Effect” value was -6.844%.
With `O=C(CNC(=O)C1CC1)NCc1ccc(Cl)s1` the “Percent Effect” value was 12.79%.
`Cc1nc(-c2cncnc2C2CCCNC2)no1.Cl.Cl` (centres undefined) was tested, and the “Percent Effect” value was 112.4%.
`CN(Cc1noc2c1CCCC2)C(=O)C1CCOc2ccccc2C1` (centres undefined) was tested, and the “Percent Effect” value was -27.45%.
With `COc1ccc(CN2C[C@@H]3OCC(=O)N(Cc4nccn4C)[C@@H]3C2)cc1` the “Percent Effect” value was -2.723%.
With `O=C(CCO)N1CC2(CCN(c3ccccc3)C2)C1` the “Percent Effect” value was 3.033%.
`Cc1ccc2c(c1C)OCC2NCc1ccc(C#N)cc1` (centres undefined) was tested, and the “Percent Effect” value was 6.111%.
For `c1cnc(N2C[C@H]3CCC[C@@H](CN4CCCC4)[C@H]3C2)nc1`, the “Percent Effect” value was -23.6%.
`CC1=N[C@@]2(CC[C@@H]3CN(C(=O)NCC(C)C)C[C@@H]32)C(=O)N1C` was tested, and the “Percent Effect” value was 7.686%.
With `NC(=O)C1CCN(CCc2ccc(NCc3ccoc3)cc2)CC1` the “Percent Effect” value was -9.363%.
With `O=C(c1c2c(NCC3CC3)ncnc2n2ccccc12)N1CCCC1` the “Percent Effect” value was 17.48%.
For `Cc1ccc(C(=O)Nc2nnc(C(C)C)s2)c(-n2cnnn2)c1C`, the “Percent Effect” value was 110.4%.
With `Cc1ccc(-n2nnc(C(=O)NCCS(N)(=O)=O)c2C2CC2)cc1` the “Percent Effect” value was 2.856%.
With `CCn1nc(C(=O)N2CCCC2c2noc(C3CC3)n2)ccc1=O` (centres undefined) the “Percent Effect” value was -10.37%.
For `COCCc1noc(CN2CCN(CC(O)c3ccccc3)CC2)n1` (centres undefined), the “Percent Effect” value was 5.305%.
With `Cc1ccc(N2CCC3(CC2)CNC(=O)CO3)nn1.O=C(O)C(F)(F)F` the “Percent Effect” value was 10.91%.
With `O=c1cc(Cn2ccnc2)nc2n1CCCN(S(=O)(=O)C1CC1)C2` the “Percent Effect” value was 102.1%.
For `CCCNC(=O)N1CCN(Cc2cc(C)no2)CC1`, the “Percent Effect” value was 1.77%.
`CSCC(=O)N1C[C@H]2CC[C@@H]1CN(Cc1ccccc1)C2` was tested, and the “Percent Effect” value was -24.58%.
In the case of `Cc1nc(C)n(CCCn2ccnc2-c2cc3n(n2)CCCNC3)n1`, the “Percent Effect” value is reported as 0.4256%.
In the case of `CCc1ccccc1CNC(=O)CNC(=O)C(C)(C)C`, the “Percent Effect” value is reported as -5.244%.
In the case of `Cc1ncc(CC(=O)N2CCC3(CCC(=O)N(CCO)C3)CC2)c(=O)[nH]1`, the “Percent Effect” value is reported as 13.05%.
In the case of `O=S(=O)(C1CC1)N1CC[C@]2(C[C@@H](OCC3CCOCC3)CO2)C1`, the “Percent Effect” value is reported as -13.41%.
For `CCOC(=O)C1CC2(CCOCC2)N2CCC(=O)N12` (centres undefined), the “Percent Effect” value was 102.8%.
`CCc1ncc(C(=O)N2CCN(c3nc(C)cc(OC)n3)CC2)s1` was tested, and the “Percent Effect” value was -13.57%.
In the case of `O=C(c1cc[nH]n1)N1CCCC1c1cncc(CN2CCOCC2)n1` (centres undefined), the “Percent Effect” value is reported as 91.81%.
With `O=C(CCc1cc2n(n1)CCCN(C(=O)c1ccccn1)C2)NC1CC1` the “Percent Effect” value was 1.644%.
